rCAG binder – binders of r(CAG) RNA repeats, primary screen, biochemical, fluorescence | r(CAG) RNA repeat, TO-PRO-1 dye displacement fluorescence | inhibition, % at 3 µM | hit rate 1.3% among 370,000;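 active means inhibition above the plate cutoff, the mean of all test compounds on that plate plus 3 SD, cut at about 35% in these data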;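 further: 0% = DMSO alone and 100% = 100 µM mitoxantrone as full dye displacement; higher means more dye released from RNA so lower well fluorescence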
FAS-TE inh – FAS thioesterase domain inhibitors, primary screen, biochemical, fluorescence intensity, uHTS | recombinant FAS-TE, OMFH fluorogenic substrate, fluorescence endpoint | inhibition, % at 15 µM | hit rate 0.67% among 360,000 | AID 602261, 2012;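 active means compounds whose normalised, plate-corrected inhibition of enzyme fluorescence in the single-dose primary screen is 50% or more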;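 further: 0% = DMSO with enzyme and 100% = substrate without enzyme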
Target sequence (P49327 whole entry, looked up, the tested form may be a part): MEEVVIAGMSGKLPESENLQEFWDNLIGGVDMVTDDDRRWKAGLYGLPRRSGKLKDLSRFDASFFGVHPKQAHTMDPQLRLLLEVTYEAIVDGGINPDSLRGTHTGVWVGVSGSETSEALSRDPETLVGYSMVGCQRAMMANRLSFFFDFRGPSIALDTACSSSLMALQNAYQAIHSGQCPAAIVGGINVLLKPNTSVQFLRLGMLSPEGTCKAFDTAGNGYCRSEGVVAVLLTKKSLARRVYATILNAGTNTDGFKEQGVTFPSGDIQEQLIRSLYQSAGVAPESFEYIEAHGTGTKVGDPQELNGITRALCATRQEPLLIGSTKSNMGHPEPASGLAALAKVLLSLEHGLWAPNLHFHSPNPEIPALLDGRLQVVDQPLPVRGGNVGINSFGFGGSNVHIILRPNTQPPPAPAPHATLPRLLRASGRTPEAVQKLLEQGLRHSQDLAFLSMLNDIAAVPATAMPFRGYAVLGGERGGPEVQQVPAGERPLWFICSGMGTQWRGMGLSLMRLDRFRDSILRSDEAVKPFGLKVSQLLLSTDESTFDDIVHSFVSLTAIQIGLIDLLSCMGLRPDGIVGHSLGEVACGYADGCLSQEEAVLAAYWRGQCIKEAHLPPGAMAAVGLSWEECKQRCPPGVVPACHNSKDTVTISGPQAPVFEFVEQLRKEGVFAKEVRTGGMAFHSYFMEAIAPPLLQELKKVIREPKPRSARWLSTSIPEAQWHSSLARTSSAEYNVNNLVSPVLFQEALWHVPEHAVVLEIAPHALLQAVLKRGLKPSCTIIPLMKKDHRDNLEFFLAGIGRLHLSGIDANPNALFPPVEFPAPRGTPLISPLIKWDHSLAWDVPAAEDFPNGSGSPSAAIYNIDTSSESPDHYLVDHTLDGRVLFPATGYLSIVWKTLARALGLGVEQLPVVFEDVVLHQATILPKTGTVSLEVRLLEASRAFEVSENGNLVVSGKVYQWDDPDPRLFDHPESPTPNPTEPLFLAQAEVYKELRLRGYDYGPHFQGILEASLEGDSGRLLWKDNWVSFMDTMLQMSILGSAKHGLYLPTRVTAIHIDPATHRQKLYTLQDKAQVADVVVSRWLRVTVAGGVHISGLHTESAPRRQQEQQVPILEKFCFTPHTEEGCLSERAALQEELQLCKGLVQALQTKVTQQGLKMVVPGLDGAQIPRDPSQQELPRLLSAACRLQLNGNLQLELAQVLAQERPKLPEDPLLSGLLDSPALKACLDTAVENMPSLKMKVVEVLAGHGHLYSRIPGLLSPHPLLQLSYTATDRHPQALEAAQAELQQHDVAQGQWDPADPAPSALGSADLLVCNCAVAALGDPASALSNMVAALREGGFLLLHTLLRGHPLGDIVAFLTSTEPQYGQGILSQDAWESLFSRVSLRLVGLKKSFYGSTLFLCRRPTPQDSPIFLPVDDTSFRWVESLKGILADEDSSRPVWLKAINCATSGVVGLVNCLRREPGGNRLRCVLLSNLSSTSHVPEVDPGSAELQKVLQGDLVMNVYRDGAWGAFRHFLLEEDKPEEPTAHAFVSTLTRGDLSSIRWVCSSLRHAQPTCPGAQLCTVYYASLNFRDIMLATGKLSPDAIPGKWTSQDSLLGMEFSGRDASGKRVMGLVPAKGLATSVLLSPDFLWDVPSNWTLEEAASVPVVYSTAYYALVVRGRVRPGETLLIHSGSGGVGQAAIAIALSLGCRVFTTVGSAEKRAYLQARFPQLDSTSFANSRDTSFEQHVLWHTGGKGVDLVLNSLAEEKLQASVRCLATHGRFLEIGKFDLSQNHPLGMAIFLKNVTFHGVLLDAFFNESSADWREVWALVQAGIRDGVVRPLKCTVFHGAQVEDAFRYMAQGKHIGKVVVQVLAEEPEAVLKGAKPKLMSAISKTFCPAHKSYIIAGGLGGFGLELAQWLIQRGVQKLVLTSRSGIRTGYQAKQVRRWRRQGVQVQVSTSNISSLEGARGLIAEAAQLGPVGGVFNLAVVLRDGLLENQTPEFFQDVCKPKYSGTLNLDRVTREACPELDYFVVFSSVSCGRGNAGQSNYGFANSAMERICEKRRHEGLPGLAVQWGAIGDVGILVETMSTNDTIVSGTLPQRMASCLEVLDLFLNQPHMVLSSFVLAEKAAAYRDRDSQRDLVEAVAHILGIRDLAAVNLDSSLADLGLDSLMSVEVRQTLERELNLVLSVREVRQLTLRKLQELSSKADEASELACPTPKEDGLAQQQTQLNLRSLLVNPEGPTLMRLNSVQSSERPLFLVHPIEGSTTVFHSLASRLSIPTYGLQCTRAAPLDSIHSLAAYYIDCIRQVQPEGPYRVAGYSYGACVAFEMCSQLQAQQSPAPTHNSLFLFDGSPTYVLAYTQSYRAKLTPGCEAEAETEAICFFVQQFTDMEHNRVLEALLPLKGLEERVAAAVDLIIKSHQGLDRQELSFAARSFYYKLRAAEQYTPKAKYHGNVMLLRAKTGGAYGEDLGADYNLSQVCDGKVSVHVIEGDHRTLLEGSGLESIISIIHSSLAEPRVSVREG
NadD inh – inhibitors of S. aureus NadD, primary screen, biochemical, colorimetric, uHTS; inhibition, % at 20 µM; hit rate 0.78% among 360,000; Nicotinate-nucleotide adenylyltransferase NadD (Staphylococcus aureus N315); purified NadD enzyme, colorimetric absorbance read-out; in the data active means inhibition above about 26%
GRIN3A LBD mod – binders of NR3A ligand-binding domain, primary screen, biophysical, differential scanning fluorimetry, uHTS; NR3A LBD differential scanning fluorimetry, Tm shift; 0% = protein alone, 100% = glycine-bound protein; Glutamate receptor ionotropic, NMDA 3A (GRIN3A) ligand-binding domain; AID 1259313, 2017; hit rate 2.5% among 340,000; Tm shift relative to glycine control, % at 25 µM;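 active means melting temperature shift of at least 10% of the positive control shift, at one fixed dose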
rCAG binder conf – small molecules binding CAG repeat RNA – biochemical, fluorescence, confirmation. shares compounds with rCAG binder. r(CAG) RNA repeat, TO-PRO-1 dye displacement fluorescence. inhibition, % at 3 µM. hit rate 70% among 4,300. AID 652065, 2013;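 active means inhibition above a per-plate cutoff, the mean inhibition of sample wells plus 3 SD, cut at about 35% in these data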;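 further: loss of TO-PRO-1 fluorescence as compound displaces dye from 1x1 AA loop RNA; 0% = DMSO only wells and 100% = 100 µM mitoxantrone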
DNA CAG counter – displacement of TO-PRO-1 from CAG DNA duplex, counter-screen for rCAG RNA repeat binder project, biochemical, fluorescence, TO-PRO-1 dye, d(CAG) DNA oligo | inhibition, % at 3 µM | d(CAG) DNA oligo TO-PRO-1 dye displacement | shares compounds with rCAG binder | hit rate 94% among 4,300;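 active means inhibition above its plate's cutoff, the mean test-well inhibition plus 3 SD, cut at about 4.8% in these data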;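 further: 0% = DNA dye mix with DMSO and 100% = 100 µM mitoxantrone; hits displace the dye from DNA and so lower well fluorescence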
dCAG dye DR – inhibitors of DNA CAG/GTC TO-PRO-1 complex, dose response, counter-screen for rCAG RNA repeat binder project, biochemical, fluorescence, TO-PRO-1 dye | shares compounds with rCAG binder | DNA CAG/GTC duplex TO-PRO-1 dye displacement fluorescence | hit rate 20% among 250 | IC50, µM; in the data active means IC50 below about 10 µM
Numbers without * were called inactive; i = inactive; x = no result shown. Hits are enriched below; roughly 4.3% of the tested compounds scored in any of these assays.

SMILES | rCAG binder | FAS-TE inh | NadD inh | GRIN3A LBD mod | rCAG binder conf | DNA CAG counter | others
COc1cc(/C=C/c2ccc3c([N+](=O)[O-])cccc3n2)ccc1OCC(=O)O | 9.3 | 0.9 | 3.5 | 0.3 | x | x
COc1ccc(CNS(=O)(=O)/C=C/c2cc(C)ccc2CNC(=O)OC(C)(C)C)cc1 | -0.8 | x | x | x | x | x
COc1ccc(/C=N/NC(=O)c2[nH]c3ccc(C)cc3c2-c2ccccc2)c(C(=O)O)c1OC | 38.5* | -2.5 | 5.7 | 3.1 | 46.1* | 14.8*
COc1cc(/C=C2\S/C(=N/S(=O)(=O)Cc3ccccc3)NC2=O)c([N+](=O)[O-])cc1OC | 78.3* | 7.3 | 2.6 | -5.9 | 71.1* | 32.9*
CCn1cnc2c1c(=O)n(CC(=O)N1CCc3ccccc31)c(=O)n2Cc1ccccc1 | -0.1 | 8.9 | -2.7 | -0.3 | x | x
CCc1ccc(S(=O)(=O)Nc2ccc(-c3nc4cccnc4s3)cc2)s1 | 56.8* | -0.4 | 1.6 | -32.7 | 57.6* | 21.7*
C=CCN1C(=O)/C(=C/c2ccc(OCC(=O)O)cc2)S/C1=N/c1nccs1 | 56.2* | -2.9 | 10.1 | 0.9 | 57.0* | 17.4*
CCc1ccccc1NC(=O)c1cc(C)nn1-c1ccccc1 | -1.5 | x | x | x | x | x
COc1ccc(Br)cc1/C=C(\C(=O)O)c1ccc(S(=O)(=O)N2CCCCC2)s1 | 69.5* | 0.7 | 2.8 | -5.0 | 74.2* | 36.6*
Cc1cc(C)cc(N(CC(=O)NC2CCC(C)CC2)S(=O)(=O)c2ccc(Br)s2)c1 (configuration not stated) | 1.3 | x | x | x | x | x
CCCCCCCCNS(=O)(=O)CC1NCc2cc(OC)ccc21 (configuration not stated) | 2.8 | x | x | x | x | x
CCC(C)Sc1cccc(-c2nc3ccc(C)cn3c2NCc2ccccc2)c1 (configuration not stated) | 2.2 | 29.4 | 8.9 | -12.6 | x | x
Cc1cccc(NC2=Nc3ccccc3N3C2=Nc2c(c(C)nn2-c2ccccc2)C3c2ccc(O)c(O)c2)c1 (configuration not stated) | 57.1* | 21.4 | 61.7* | 21.8* | 48.5* | 34.1*
O=C1NN(c2cccc(Br)c2)C(=O)/C1=C\c1ccccc1 | 77.5* | -4.4 | 15.8 | -9.5 | 38.8* | 10.9*
N#Cc1c(-c2ccccc2)nc(SCc2cccc(Cl)c2)[nH]c1=O | 82.0* | 20.9 | 11.5 | -7.0 | 76.3* | 42.8*
CC1=CC(c2ccc(Cl)cc2)n2nc(NS(=O)(=O)c3ccc(C)cc3)nc2N1 (configuration not stated) | 46.8* | -3.9 | 21.4 | -3.6 | 51.6* | 17.0*
COc1ccc(CNCC#Cc2ccc(C(F)(F)F)cc2)c(OC)c1 | 1.3 | x | x | x | x | x
O=C(Nc1ccc2c(c1)OCO2)OC1CC2CC1[C@H]1CCCCN1[C@H]2Cc1ccccc1 (some centres not stated) | 0.9 | x | x | x | x | x
O=C(CN(c1cccc(Br)c1)S(=O)(=O)c1ccccc1)N/N=C/c1cc([N+](=O)[O-])ccc1O | 77.4* | 49.7 | 46.8* | 13.5* | 88.7* | 61.7*
C/C(CC(=O)Nc1ccc(Cl)c(Cl)c1)=N\NC(=O)Cc1ccccc1 | 4.4 | 16.3 | -5.9 | -5.0 | x | x
Cc1ccc(S(=O)(=O)Nc2ccccc2C(=O)OC(C)C(=O)Nc2ccc3ccccc3c2)cc1[N+](=O)[O-] (configuration not stated) | 38.8* | 35.8 | 19.9 | 0.4 | 42.3* | 16.5*
COC(=O)C1=C(C)N(Cc2cccc(C(F)(F)F)c2)C(=NCc2ccccc2C(F)(F)F)NC1c1cccc(C(F)(F)F)c1 (configuration not stated) | -1.0 | x | x | x | x | x
C#CCN1CC(N(C)CCOC(=O)c2ccc([N+](=O)[O-])cc2)CS1(=O)=O (configuration not stated) | 2.4 | x | x | x | x | x
O=C(NCCc1ccc(F)cc1)c1ccc([N+](=O)[O-])cc1 | -5.5 | 27.8 | 1.7 | -1.5 | x | x
C[C@@H]1CN([C@H](C)CO)C(=O)c2cc(NC(=O)C3CCCCC3)ccc2O[C@@H]1CN(C)Cc1ccc(C(F)(F)F)cc1 | -10.2 | 5.7 | -7.5 | 0.6 | x | x
SMILES | rCAG binder | FAS-TE inh | NadD inh | GRIN3A LBD mod | rCAG binder conf | DNA CAG counter | others
CCOC(=O)C1=C(C)N=c2s/c(=C/c3ccc(OCC(=O)O)cc3)c(=O)n2C1c1cc(OC)c(OC)c(OC)c1 (configuration not stated) | 41.8* | 0.0 | 12.4 | -0.2 | 73.6* | 37.1*
CCc1ccc(C(=O)/C=C/c2ccc([N+](=O)[O-])o2)cc1 | 38.0* | 12.0 | 26.0 | -9.9 | 17.3 | 11.1*
COc1ccc(S(=O)(=O)N2CCCCCC2)cc1NS(=O)(=O)c1cc(C(=O)O)cc(C)c1C | 46.6* | -4.2 | -6.0 | 1.4 | 17.4 | 5.9*
COc1ccc(-n2c(SCc3cccc4ccccc34)nnc2-c2ccccc2)cc1 | 7.1 | x | x | x | x | x
NS(=O)(=O)c1ccc(N=C2C(=O)Nc3ccccc32)cc1 | 1.6 | -7.6 | -5.8 | -0.5 | x | x
CCOc1ccc(/C=N/Nc2ccccc2)cc1 | 2.4 | 4.0 | -0.6 | -0.9 | x | x
C=CCCC1CN(Cc2ccc(OC)cc2)S(=O)(=O)c2c(F)cccc2O1 (configuration not stated) | 0.0 | x | x | x | x | x
COc1cccc(NC(=O)n2ccc3ccc(-c4ccc5cc[nH]c5c4)cc32)c1 | 22.1 | x | x | x | x | x
COc1ccc(S(=O)(=O)Nc2cc(SCC(=O)O)c(O)c3ccccc23)cc1 | 37.7* | 7.3 | 3.9 | -25.6 | 48.5* | 18.3*
COc1cc(C(=O)Nc2ccc(S(=O)(=O)Nc3cnc4ccccc4n3)cc2)cc(OC)c1OC | 40.1* | -1.1 | 1.7 | -3.0 | 32.9 | 6.8*
O=C(CSc1nnc(-c2ccco2)c(-c2ccco2)n1)Nc1ccccc1 | 60.1* | -0.1 | 14.6 | -5.4 | 28.1 | 14.9*
COc1ccc(C2c3[nH]c4ccccc4c3C[C@H]3C(=O)N(c4ccccc4C(=O)N4CCC(C(=O)O)CC4)C(=O)N23)cc1 (some centres not stated) | 29.0 | -6.3 | 12.3 | -0.5 | x | x
CCc1nnc(NS(=O)(=O)c2ccc(NC(=O)COc3ccc4ccccc4c3)cc2)s1 | 30.2 | -5.6 | -3.2 | -3.6 | x | x
Cc1cc(C)c(O)c(C(=O)CC2CC(=O)NC(=O)C2)c1 | -1.2 | x | x | x | x | x
CCOc1cc(/C=N/N=C2/NC(=O)C(CC(=O)O)S2)ccc1OCc1ccccc1Cl (configuration not stated) | 63.7* | -2.7 | 17.6 | 1.7 | 46.0* | 13.1*
